{"source": "PubChem BioAssay AID590", "about": "(National Center for Advancing Translational Sciences (NCATS), 2007)", "note": "Screen size: about 59,000 compounds; about 6,500 (11%) were called active. Not shown: some 15% with an inconclusive outcome. Cut-off read from the data, not from the text of the source: active = max dye-equivalent concentration above about 10 nM; inconclusive = mostly about 1.1 nM to 9.6 nM; inactive = weaker than that. The entries come from a sample that favours actives as a whole."}
{"test": "qHTS Assay for Spectroscopic Profiling in A350 Spectral Region", "settings": "Compound autofluorescence, 340/450 nm, Alexa 350 dye-equivalents; active compounds read high"}
{"compound": "Cc1ccnc(SCCn2c(Br)nc3c2c(=O)[nH]c(=O)n3C)n1", "max dye-equivalent concentration": "inactive"}
{"compound": "Cc1ccnc(NC(=O)c2ccc(NC(=O)c3ccco3)cc2)c1", "max dye-equivalent concentration": "inactive"}
{"compound": "Cc1cc(Cl)ccc1OCC(=O)Oc1c(Cl)c(Cl)c(Cl)c(Cl)c1Cl", "max dye-equivalent concentration": "inactive"}
{"compound": "COc1cccc(-n2cc3c(c2-c2ccccc2)c(=O)n(C)c(=O)n3C)c1", "max dye-equivalent concentration": "10 nM (active)"}
{"compound": "CCOc1ccc(-c2nnn(CC(=O)N3CCN(c4ccc(OC)cc4)CC3)n2)cc1OCC", "max dye-equivalent concentration": "inactive"}
{"compound": "Cc1csc(NC(=O)NC2(C(F)(F)F)Oc3ccccc3O2)n1", "max dye-equivalent concentration": "100 nM (active)"}
{"compound": "CCC(=O)Nc1ccc(C(=O)CSc2nnc(CNc3ccc(Cl)cc3)o2)cc1OC", "max dye-equivalent concentration": "inactive"}
{"compound": "O=C(c1cc(C(F)(F)F)cc(C(F)(F)F)c1)N1CCC2(CCCN(Cc3ccncc3)C2)CC1", "max dye-equivalent concentration": "inactive"}
{"compound": "CCc1ccc(-c2nnn(Cc3nn[nH]n3)n2)cc1", "max dye-equivalent concentration": "inactive"}
{"compound": "CCOC(=O)CC1=CC(=O)Nc2ccccc2N1", "max dye-equivalent concentration": "inactive"}
{"compound": "COc1ccc(COC(=O)c2n[nH]c3ccccc23)cc1F", "max dye-equivalent concentration": "inactive"}
{"compound": "Cc1ccccc1NC(=O)c1cc(S(=O)(=O)N2CCOCC2)cs1", "max dye-equivalent concentration": "inactive"}
{"compound": "CN1CCc2c(sc3c2c(NCc2ccco2)nc2nnnn23)C1", "max dye-equivalent concentration": "530 nM (active)"}
{"compound": "COc1ccc(NS(=O)(=O)c2ccc(NC(=O)C(C)(C(F)(F)F)C(F)(F)F)cc2)nn1", "max dye-equivalent concentration": "23 nM (active)"}
{"compound": "CCCn1c(=O)c2ccccc2n2c(SCC(=O)/C(C#N)=C(\\C)N)nnc12", "max dye-equivalent concentration": "inactive"}
{"compound": "CCOc1ccc(NC(=O)N2CCN(CC)CC2)cc1", "max dye-equivalent concentration": "inactive"}
{"compound": "CCN(CC)P(=O)(C(NC(=O)OC)C(F)(F)C(F)(F)C(F)(F)C(F)F)N(CC)CC", "note": "(centres undefined)", "max dye-equivalent concentration": "inactive"}
{"compound": "CCN(c1ccccc1)S(=O)(=O)c1cccc(C(=O)O)c1", "max dye-equivalent concentration": "inactive"}
{"compound": "CCOC(=O)c1cc2n(c1N)-c1ccccc1C2=O", "max dye-equivalent concentration": "inactive"}
{"compound": "COCCNC(=O)CN(C(=O)CCC(=O)Nc1cc(C)on1)c1ccc(C)cc1C", "max dye-equivalent concentration": "inactive"}
{"compound": "CCOc1cc(NC(=O)c2ccco2)c(OCC)cc1NC(=O)COc1ccccc1", "max dye-equivalent concentration": "78 nM (active)"}
{"compound": "COc1ccc(C(=O)N/N=C2/C(=O)c3c(C)cc(C)cc3CC2(C)C)cc1", "max dye-equivalent concentration": "inactive"}
{"compound": "COc1cc(C2C(C#N)=C(N)Oc3n[nH]c(-c4ccccn4)c32)cc(OC)c1OC", "note": "(centres undefined)", "max dye-equivalent concentration": "inactive"}
{"compound": "O=C1c2ccccc2C(=O)C1c1ccccc1", "max dye-equivalent concentration": "inactive"}
{"compound": "CC(=O)Oc1ccc2c(C)c(CC(C)O)c(=O)oc2c1", "note": "(centres undefined)", "max dye-equivalent concentration": "21000 nM (active)"}
{"compound": "O=C(Nc1cccnc1)c1ccc2c(c1)OCO2", "max dye-equivalent concentration": "inactive"}
{"compound": "C=C(Br)CN1CCN(CC(=C)Br)CC1", "max dye-equivalent concentration": "inactive"}
{"compound": "C=CCn1c(=O)c2ccccc2n2c(SCC(=O)N3CCCc4ccccc43)nnc12", "max dye-equivalent concentration": "inactive"}
{"compound": "Cc1cc(C)c(C#N)c(SCS(=O)c2ccc(C(C)(C)C)cc2)n1", "note": "(centres undefined)", "max dye-equivalent concentration": "inactive"}
{"compound": "CCN(CC)CCCNC(=O)c1cc(-c2cccc(Cl)c2)on1", "max dye-equivalent concentration": "inactive"}
{"compound": "Cc1nc(C)c(C(=O)Nc2ccc(C)c(F)c2)o1", "max dye-equivalent concentration": "inactive"}
{"compound": "O=C(CSc1nc2ccccc2o1)N1CCN(c2ccc(Cl)cc2)CC1", "max dye-equivalent concentration": "inactive"}
{"compound": "COc1cccc(Cn2c(=O)c(C)nc3cnc(Oc4ccccc4)nc32)c1", "max dye-equivalent concentration": "inactive"}
{"compound": "Cc1cc(C)cc(OCc2nnc(SCC(=O)OC3CCCCC3)o2)c1", "max dye-equivalent concentration": "inactive"}
{"compound": "COc1ccc2[nH]c3cc4c(=O)c5cc(OC)ccc5[nH]c4cc3c(=O)c2c1", "max dye-equivalent concentration": "inactive"}
{"compound": "O=C(Nc1cccc(C(=O)N2CCCC2)c1)c1ccccc1", "max dye-equivalent concentration": "inactive"}
{"compound": "COc1cc(C2C(C(=O)c3sc(C)nc3C)=C(O)C(=O)N2CCN(C)C)cc(OC)c1OC", "note": "(centres undefined)", "max dye-equivalent concentration": "inactive"}
{"compound": "O=C(CSc1nnc(-c2cccnc2)n1Cc1ccco1)c1ccc(Cl)cc1", "max dye-equivalent concentration": "inactive"}
{"compound": "CC1(C)CC(=O)c2sc(N)nc2C1", "max dye-equivalent concentration": "inactive"}
{"compound": "CC(=O)c1cc(-c2ccccc2)[nH]c1N1CCCC1", "max dye-equivalent concentration": "inactive"}
{"compound": "CC(=O)N(Cc1cccs1)C1CCOC(C)(C)C1", "note": "(centres undefined)", "max dye-equivalent concentration": "inactive"}
{"compound": "CS(=O)(=O)N1CCC2(CC1)CN(c1ccncc1)C2", "max dye-equivalent concentration": "inactive"}
{"compound": "Cn1cc(-c2nc3cnc(N4CCNCC4)nc3n(CCc3ccccc3)c2=O)c2ccccc21", "max dye-equivalent concentration": "inactive"}
{"compound": "Cc1ccc(S(=O)(=O)C(C#N)c2nc3ccccc3nc2N2CCCC2)cc1C", "note": "(centres undefined)", "max dye-equivalent concentration": "190 nM (active)"}
{"compound": "Cc1cc(C)cc(NC(=O)C2CCN(c3nc(C)cc(C)n3)CC2)c1", "max dye-equivalent concentration": "inactive"}
{"compound": "Cc1cc(=O)[nH]c(SCC(=O)N2c3ccccc3CC2C)n1", "note": "(centres undefined)", "max dye-equivalent concentration": "inactive"}
{"compound": "CC(Oc1ccc(Cl)cc1)C(=O)Nc1ncccn1", "note": "(centres undefined)", "max dye-equivalent concentration": "inactive"}
{"compound": "Cc1nonc1OCCn1nnnc1N", "max dye-equivalent concentration": "inactive"}
{"compound": "CCOc1ccc(C(C)C)cc1S(=O)(=O)n1nc(C)cc1C", "max dye-equivalent concentration": "inactive"}
{"compound": "COCCNC(=O)C(c1ccc(C)o1)N(Cc1ccccc1)C(=O)Cn1nnc2ccccc21", "note": "(centres undefined)", "max dye-equivalent concentration": "inactive"}
{"compound": "CC(=O)N1CCN(C(=O)Nc2cccc(C(F)(F)F)c2)CC1", "max dye-equivalent concentration": "inactive"}
{"compound": "CCOC(=O)c1cc2cc(C)ccc2[nH]1", "max dye-equivalent concentration": "inactive"}
{"compound": "O=c1[nH]c(=O)n(Cc2ccco2)c2c1C(C(F)(F)F)(C(F)(F)F)N=C(c1ccco1)N2", "max dye-equivalent concentration": "18 nM (active)"}
{"compound": "Cc1ccc2c(c1)c1ncnc(N3CCc4ccccc4C3)c1n2C", "max dye-equivalent concentration": "140 nM (active)"}
